Measured values reported in the supplement of paper PMC11001985.

What follows are targets tested with C#CCNC(=O)CCSSCCC(=O)NCCc1ccc(C=O)c(C=O)c1 (assay: lysine labeling ratio R10:1 (500 µM / 50 µM probe), SILAC-ABPP in living cells; higher = lower intrinsic lysine reactivity toward the probe, active = 2 or less). Conditions: HeLa; probe concentrations 500 vs 50 µM.
Summary of the method: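 With forward and reverse label swaps, light and heavy SILAC HeLa cells, alive and in PBS at room temperature, were exposed to either 500 µM or 50 µM of an alkyne-tagged lysine probe bearing a disulfide link. After mixing, lysates were clicked to biotin-azide, cut with trypsin, pulled down on neutravidin, freed with DTT, alkylated and analysed on a TIMS-TOF Pro by LC-MS/MS. The per-lysine value R is the median over forward and reverse replicates of the filtered median high-probe/low-probe MS1 peptide ratio. It is capped at 20.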

Chain of UniProt P35579 (P35579 whole entry): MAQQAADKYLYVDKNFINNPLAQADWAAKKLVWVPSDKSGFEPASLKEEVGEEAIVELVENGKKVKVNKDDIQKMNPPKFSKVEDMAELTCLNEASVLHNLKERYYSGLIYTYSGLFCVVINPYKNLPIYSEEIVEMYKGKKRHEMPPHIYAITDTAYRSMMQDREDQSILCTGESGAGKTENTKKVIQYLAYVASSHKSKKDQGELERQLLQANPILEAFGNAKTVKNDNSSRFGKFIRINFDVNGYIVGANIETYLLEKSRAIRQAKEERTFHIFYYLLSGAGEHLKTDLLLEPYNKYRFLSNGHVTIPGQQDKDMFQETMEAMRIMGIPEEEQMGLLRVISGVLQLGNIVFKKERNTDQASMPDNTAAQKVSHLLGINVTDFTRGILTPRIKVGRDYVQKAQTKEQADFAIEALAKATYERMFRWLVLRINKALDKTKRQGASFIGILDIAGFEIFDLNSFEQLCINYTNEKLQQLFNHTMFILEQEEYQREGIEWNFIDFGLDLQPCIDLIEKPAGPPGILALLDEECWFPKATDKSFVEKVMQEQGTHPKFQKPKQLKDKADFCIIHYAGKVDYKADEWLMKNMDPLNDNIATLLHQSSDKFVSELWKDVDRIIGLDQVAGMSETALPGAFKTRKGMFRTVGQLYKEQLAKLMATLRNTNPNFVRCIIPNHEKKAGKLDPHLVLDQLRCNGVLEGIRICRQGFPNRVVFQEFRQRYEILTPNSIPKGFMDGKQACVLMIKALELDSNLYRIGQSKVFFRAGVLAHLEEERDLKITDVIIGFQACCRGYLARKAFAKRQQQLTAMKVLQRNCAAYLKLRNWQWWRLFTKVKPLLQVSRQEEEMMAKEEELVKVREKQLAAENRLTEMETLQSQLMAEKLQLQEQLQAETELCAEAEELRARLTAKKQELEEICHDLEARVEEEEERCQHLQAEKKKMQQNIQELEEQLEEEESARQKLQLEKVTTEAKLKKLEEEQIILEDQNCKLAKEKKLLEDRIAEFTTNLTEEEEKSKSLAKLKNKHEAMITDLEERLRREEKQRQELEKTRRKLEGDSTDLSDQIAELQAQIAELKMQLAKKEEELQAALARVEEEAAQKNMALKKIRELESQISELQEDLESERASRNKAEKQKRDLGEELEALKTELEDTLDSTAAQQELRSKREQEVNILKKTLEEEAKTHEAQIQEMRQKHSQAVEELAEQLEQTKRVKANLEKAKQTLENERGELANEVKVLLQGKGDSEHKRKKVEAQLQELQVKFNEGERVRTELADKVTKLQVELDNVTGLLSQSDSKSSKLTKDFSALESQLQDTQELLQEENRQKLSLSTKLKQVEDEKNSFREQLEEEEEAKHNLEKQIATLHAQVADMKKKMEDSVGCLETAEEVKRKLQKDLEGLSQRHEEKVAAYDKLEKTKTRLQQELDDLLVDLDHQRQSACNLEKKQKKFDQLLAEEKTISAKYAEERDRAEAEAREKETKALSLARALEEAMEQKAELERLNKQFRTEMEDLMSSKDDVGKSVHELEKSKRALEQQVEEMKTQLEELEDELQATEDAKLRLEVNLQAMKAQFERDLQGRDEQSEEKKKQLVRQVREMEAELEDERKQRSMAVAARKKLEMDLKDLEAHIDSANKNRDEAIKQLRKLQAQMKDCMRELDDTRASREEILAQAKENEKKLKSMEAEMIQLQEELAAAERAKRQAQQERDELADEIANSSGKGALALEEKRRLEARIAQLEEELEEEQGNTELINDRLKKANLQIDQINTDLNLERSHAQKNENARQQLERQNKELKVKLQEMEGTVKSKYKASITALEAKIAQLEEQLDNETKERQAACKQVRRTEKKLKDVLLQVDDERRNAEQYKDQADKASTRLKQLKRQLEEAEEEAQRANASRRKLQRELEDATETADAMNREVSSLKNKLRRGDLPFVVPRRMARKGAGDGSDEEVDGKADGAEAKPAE
Chain of UniProt Q05682 (Q05682 whole entry): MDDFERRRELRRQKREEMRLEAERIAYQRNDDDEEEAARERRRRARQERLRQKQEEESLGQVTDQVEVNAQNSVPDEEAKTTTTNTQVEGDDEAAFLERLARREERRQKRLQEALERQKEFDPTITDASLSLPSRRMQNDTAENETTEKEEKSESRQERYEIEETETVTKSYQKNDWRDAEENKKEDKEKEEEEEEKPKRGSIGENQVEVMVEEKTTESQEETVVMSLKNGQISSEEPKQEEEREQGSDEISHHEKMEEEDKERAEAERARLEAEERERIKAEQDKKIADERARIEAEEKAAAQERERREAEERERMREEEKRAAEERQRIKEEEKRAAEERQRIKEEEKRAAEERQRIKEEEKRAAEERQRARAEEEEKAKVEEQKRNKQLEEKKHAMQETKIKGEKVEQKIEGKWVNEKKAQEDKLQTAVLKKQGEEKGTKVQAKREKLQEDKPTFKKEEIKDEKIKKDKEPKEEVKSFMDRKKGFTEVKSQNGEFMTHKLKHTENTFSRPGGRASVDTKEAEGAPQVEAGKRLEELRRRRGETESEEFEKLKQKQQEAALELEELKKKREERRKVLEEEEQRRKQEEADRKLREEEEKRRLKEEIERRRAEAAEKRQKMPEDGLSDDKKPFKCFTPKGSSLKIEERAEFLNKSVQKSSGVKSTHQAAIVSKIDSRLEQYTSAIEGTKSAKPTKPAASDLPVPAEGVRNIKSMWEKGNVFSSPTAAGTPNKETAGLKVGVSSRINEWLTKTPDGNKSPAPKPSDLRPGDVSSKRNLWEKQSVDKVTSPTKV
Chain of UniProt Q29983 (Q29983 whole entry): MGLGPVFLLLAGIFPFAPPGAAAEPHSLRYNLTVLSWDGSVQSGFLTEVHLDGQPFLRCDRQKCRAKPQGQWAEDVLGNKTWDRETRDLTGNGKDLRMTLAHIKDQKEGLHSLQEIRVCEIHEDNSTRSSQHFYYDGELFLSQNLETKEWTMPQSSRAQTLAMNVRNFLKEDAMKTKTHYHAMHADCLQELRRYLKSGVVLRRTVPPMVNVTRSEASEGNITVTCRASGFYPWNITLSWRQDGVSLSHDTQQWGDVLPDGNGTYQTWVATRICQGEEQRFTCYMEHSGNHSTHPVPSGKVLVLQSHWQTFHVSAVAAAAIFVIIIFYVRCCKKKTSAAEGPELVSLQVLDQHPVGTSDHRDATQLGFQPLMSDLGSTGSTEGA
Chain of UniProt P07195 (P07195 whole entry, looked up): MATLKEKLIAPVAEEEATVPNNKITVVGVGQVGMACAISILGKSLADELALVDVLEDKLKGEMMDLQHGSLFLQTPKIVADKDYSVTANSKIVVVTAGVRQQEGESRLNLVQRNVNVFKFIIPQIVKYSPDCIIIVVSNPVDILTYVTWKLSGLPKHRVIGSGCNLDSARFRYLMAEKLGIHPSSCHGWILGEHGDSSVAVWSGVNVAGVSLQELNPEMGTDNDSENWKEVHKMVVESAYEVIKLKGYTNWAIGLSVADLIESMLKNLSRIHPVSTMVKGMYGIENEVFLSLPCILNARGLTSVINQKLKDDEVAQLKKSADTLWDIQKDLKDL
Chain of UniProt Q7KZF4 (Q7KZF4 whole entry): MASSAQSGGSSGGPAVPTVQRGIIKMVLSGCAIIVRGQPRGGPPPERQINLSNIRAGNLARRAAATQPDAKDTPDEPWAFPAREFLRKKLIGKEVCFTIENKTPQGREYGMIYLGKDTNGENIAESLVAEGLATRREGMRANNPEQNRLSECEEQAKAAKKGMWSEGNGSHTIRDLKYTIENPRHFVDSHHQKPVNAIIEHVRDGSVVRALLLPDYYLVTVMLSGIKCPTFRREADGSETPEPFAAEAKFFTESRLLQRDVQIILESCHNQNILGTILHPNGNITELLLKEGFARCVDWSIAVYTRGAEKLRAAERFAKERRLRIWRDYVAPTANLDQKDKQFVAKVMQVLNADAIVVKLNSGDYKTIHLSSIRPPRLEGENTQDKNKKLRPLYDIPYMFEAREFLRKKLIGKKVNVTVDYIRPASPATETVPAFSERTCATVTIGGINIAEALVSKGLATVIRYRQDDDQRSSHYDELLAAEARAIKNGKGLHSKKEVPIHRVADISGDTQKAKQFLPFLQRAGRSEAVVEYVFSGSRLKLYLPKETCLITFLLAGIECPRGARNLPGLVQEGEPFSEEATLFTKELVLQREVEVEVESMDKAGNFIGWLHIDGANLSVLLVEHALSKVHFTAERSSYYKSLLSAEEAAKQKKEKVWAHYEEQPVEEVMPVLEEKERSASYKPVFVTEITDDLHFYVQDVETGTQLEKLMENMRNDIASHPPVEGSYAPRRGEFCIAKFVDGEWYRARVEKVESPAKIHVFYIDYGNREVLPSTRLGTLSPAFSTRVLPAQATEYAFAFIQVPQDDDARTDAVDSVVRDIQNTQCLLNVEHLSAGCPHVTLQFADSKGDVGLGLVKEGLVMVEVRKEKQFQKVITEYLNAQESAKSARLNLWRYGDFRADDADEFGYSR
Chain of UniProt O43854 (O43854 whole entry): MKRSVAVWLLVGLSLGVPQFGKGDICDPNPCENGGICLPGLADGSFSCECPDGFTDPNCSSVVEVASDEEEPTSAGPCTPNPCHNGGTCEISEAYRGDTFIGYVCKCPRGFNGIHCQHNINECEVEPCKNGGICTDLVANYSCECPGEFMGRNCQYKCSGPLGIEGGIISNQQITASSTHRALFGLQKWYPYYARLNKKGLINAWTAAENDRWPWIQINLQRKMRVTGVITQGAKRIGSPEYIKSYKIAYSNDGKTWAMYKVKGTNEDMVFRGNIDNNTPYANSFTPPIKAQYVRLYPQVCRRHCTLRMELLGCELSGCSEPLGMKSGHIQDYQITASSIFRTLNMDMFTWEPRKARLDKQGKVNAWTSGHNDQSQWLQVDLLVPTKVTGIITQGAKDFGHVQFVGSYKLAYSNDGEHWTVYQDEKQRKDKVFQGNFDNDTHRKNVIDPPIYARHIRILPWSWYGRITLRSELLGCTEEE

Lysine labeling ratio R10:1, active:
SND1 (lysine site: K177) (UniProt Q7KZF4) 0.9
NSUN2 (lysine site: K257) (UniProt Q08J23) 1.71
CHST14 (lysine site: K226) (UniProt Q8NCH0) 1.36
UniProt O95980 (lysine site: K747) 1.22
UniProt Q12904 (lysine site: K35) 1.92
MYH9 (lysine site: K1392) (UniProt P35579) 1.15
ITGA5 (lysine site: K588) (UniProt P08648) 1.72
EDIL3 (lysine site: K429) (UniProt O43854) 1.21
SEMA3C (lysine site: K731) (UniProt Q99985) 0.505
THBS1 (lysine site: K968) (UniProt P07996) 1.48
SHMT2 (lysine site: K181) (UniProt P34897) 1.17
UniProt P16144 (lysine site: K151) 1.53
ARHGAP17 (lysine site: K9) (UniProt Q68EM7) 1.92
RDX (lysine site: K363) (UniProt P35241) 1.44
GANAB (lysine site: K491) (UniProt Q14697) 1.12

Lysine labeling ratio R10:1, inactive:
CALD1 (lysine site: K605) (UniProt Q05682) 3.32
ITGB5 (lysine site: K170) (UniProt P18084) 3.44
RBMX (lysine site: K150) (UniProt P38159) 16.9
MICA (lysine site: K94) (UniProt Q29983) 2.63
EIF2S1 (lysine site: K190) (UniProt P05198) 2.9
HNRNPC (lysine site: K170) (UniProt P07910) 2.35
MYH9 (lysine site: K760) (UniProt P35579) 3.31
MYH9 (lysine site: K835) (UniProt P35579) 8.12
DSG2 (lysine site: K251) (UniProt Q14126) 8.19
UniProt P61978 (lysine site: K405) 6.82
UniProt Q9UHN6 (lysine site: K278) 3.15
NUCB1 (lysine site: K205) (UniProt Q02818) 4.75
UniProt Q6ZMR3 (lysine site: K155) 2.54
CALD1 (lysine site: K674) (UniProt Q05682) 2.25
PVR (lysine site: K153) (UniProt P15151) 4.25
TFRC (lysine site: K585) (UniProt P02786) 4.53
ATP1B1 (lysine site: K288) (UniProt P05026) 13.2
IQGAP1 (lysine site: K1389) (UniProt P46940) 5.25
UniProt P62826 (lysine site: K71) 2.74
UniProt Q9UKX5 (lysine site: K256) 5.46
NPTN (lysine site: K244) (UniProt Q9Y639) 8.84
PTPRF (lysine site: K204) (UniProt P10586) 4.93
LDHB (lysine site: K156) (UniProt P07195) 6.77
IGF2R (lysine site: K393) (UniProt P11717) 3.23
EPPK1 (lysine site: K2707) (UniProt P58107) 3.42
